About 2,000 (36%) of roughly 5,500 compounds were called active. Inconclusive results (about 18%) are left out. Rule as the data show it: active = normalized growth mostly below about 0.91 (no sharp cut-off); inconclusive = no clear call, values can overlap the other calls; inactive = mostly above about 0.92. The list shows a part of the results.
Test: chemical genetic growth profiling, strain panel (AID 1159580);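 also: tested at 20 µM; growth read once vehicle control cultures reached saturation at 30 °C; 1 = growth at the plate median or of vehicle wells; lower values mean less growth of the strain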
Conditions: S. cerevisiae deletion strains, growth OD

Measured: normalized growth

CCCCCC(=O)Cc1cc(O)cc(O)c1C(=O)Oc1cc(CC(=O)CCCCC)c(C(=O)O)c(OC)c1
active: locus YAL021C, strain ccr4, hits give low values 0.892 | locus YAL026C, strain drs2, hits give low values 0.86 | locus YBR009C, strain hhf1, hits give low values 0.881 | locus YBR023C, strain chs3, hits give low values 0.907 | locus YBR171W, strain sec66, hits give low values 0.858 | locus YDR137W, strain rgp1, hits give low values 0.412 | locus YDR159W, strain sac3, hits give low values 0.771 | locus YDR335W, strain msn5, hits give low values 0.894 | locus YDR392W, strain spt3, hits give low values 0.404 | locus YER016W, strain bim1, hits give low values 0.913 | locus YER155C, strain BEM2 (second series), hits give low values 0.639 | locus YGL167C, strain pmr1, hits give low values 0.89 | locus YGL173C, strain kem1, hits give low values 0.851 | locus YGL240W, strain doc1, hits give low values 0.77 | locus YGL253W, strain hxk2, hits give low values 0.855 | locus YHR013C, strain ard1, hits give low values 1.18 [resistant] | locus YHR027C, strain rpn1, hits give low values 0.919 | locus YHR142W, strain chs7, hits give low values 0.818 | locus YJL095W, strain BCK1 (second series), hits give low values 0.694 | locus YJL129C, strain trk1, hits give low values 0.632 | locus YJL164C, strain tpk1, hits give low values 0.899 | locus YJL166W, strain qcr8, hits give low values 0.871 | locus YJL187C, strain SWE1, hits give low values 0.909 | locus YKR091W, strain srl3, hits give low values 0.922 | locus YLL041C, strain sdh2, hits give low values 0.927 | locus YLR027C, strain aat2, hits give low values 0.922 | locus YLR221C, strain rsa3, hits give low values 0.859 | locus YLR262C, strain YPT6 (second series), hits give low values 0.409 | locus YLR320W, strain mms22, hits give low values 0.826 | locus YLR342W, strain FKS1, hits give low values 0.901 | locus YML120C, strain ndi1, hits give low values 0.898 | locus YMR058W, strain fet3, hits give low values 0.883 | locus YMR129W, hits give low values 0.918 | locus YMR205C, strain PFK2, hits give low values 0.783 | locus YNL071W, strain lat1, hits give low values 0.888 | locus YOR001W, strain rrp6, hits give low values 0.882 | locus YOR070C, strain gyp1, hits give low values 0.918 | locus YOR265W, strain rbl2, hits give low values 0.925 | locus YOR270C, strain vph1, hits give low values 0.607 | locus YPL051W, strain arl3, hits give low values 0.853 | locus YPL078C, strain atp4, hits give low values 0.862 | locus YPL106C, strain sse1, hits give low values 0.812 | locus YPL240C, strain hsp82, hits give low values 0.912
inactive: locus YAL030W, strain snc1, hits give low values 0.934 | locus YBL061C, strain skt5, hits give low values 0.925 | locus YBR231C, strain swc5, hits give low values 0.927 | locus YBR279W, strain paf1, hits give low values 0.943 | locus YCL011C, strain gbp2, hits give low values 0.933 | locus YCL016C, strain dcc1, hits give low values 0.943 | locus YCL069W, strain vba3, hits give low values 0.929 | locus YCR088W, strain abp1, hits give low values 0.934 | locus YDL005C, strain med2, hits give low values 0.954 | locus YDL040C, strain nat1, hits give low values 0.939 | locus YDR001C, strain nth1, hits give low values 0.936 | locus YDR069C, strain doa4, hits give low values 0.95 | locus YDR195W, strain ref2 0.863 | locus YDR297W, strain sur2, hits give low values 0.927 | locus YDR334W, strain swr1, hits give low values 0.917 | locus YEL003W, strain gim4, hits give low values 0.919 | locus YEL037C, strain rad23, hits give low values 0.941 | locus YEL061C, strain CIN8 (second series), hits give low values 0.946 | locus YER015W, strain faa2, hits give low values 0.947 | locus YER111C, strain swi4, hits give low values 0.941 | locus YFR010W, strain ubp6, hits give low values 0.933 | locus YGL227W, strain vid30, hits give low values 0.937 | locus YHR030C, strain SLT2, hits give low values 1.01 | locus YHR079C, strain IRE1, hits give low values 0.981 | locus YJL092W, strain hpr5, hits give low values 0.943 | locus YJL095W, strain BCK1, hits give low values 0.99 | locus YJL115W, strain asf1, hits give low values 0.922 | locus YJL154C, strain vps35, hits give low values 0.935 | locus YJR066W, strain TOR1, hits give low values 0.939 | locus YKL160W, strain elf1, hits give low values 0.916 | locus YKR026C, strain gcn3, hits give low values 0.933 | locus YLL001W, strain dnm1, hits give low values 0.941 | locus YLL026W, hits give low values 0.935 | locus YLR113W, strain HOG1, hits give low values 0.983 | locus YLR258W, strain gsy2, hits give low values 0.919 | locus YLR357W, strain rsc2, hits give low values 0.866 | locus YLR370C, strain arc18, hits give low values 0.925 | locus YLR384C, strain iki3, hits give low values 0.945 | locus YMR125W, strain sto1, hits give low values 0.909 | locus YMR231W, strain pep5, hits give low values 0.929 | locus YNL183C, strain NPR1, hits give low values 0.946 | locus YNL209W, strain ssb2, hits give low values 0.948 | locus YNL248C, strain rpa49, hits give low values 0.903 | locus YNL322C, strain KRE1 (second series), hits give low values 0.919 | locus YNR049C, strain mso1, hits give low values 0.95 | locus YOR080W, strain dia2, hits give low values 0.938 | locus YOR083W, strain WHI5, hits give low values 0.898 | locus YOR106W, strain vam3, hits give low values 0.897 | locus YOR231W, strain MKK1, hits give low values 0.994 | locus YOR290C, strain snf2, hits give low values 0.925 | locus YPL256C, strain CLN2, hits give low values 0.989
